According to PubChem BioAssay (NCATS):
Records with an inconclusive call do not appear. Calls of active or inactive are those of the source. Unless noted, calls come from the whole dose curve; as a rule, active = well fitted curve in the direction sought with a large enough effect in the repeat runs; inconclusive = weak or mixed curves; inactive = no such curve, though single readings can be large; an effect the other way counts as inactive or inconclusive.

Tests used:
[1] = target: Cytochrome P450 2D6 (Homo sapiens) (UniProt P10635); test: Cytochrome P450 family 2 subfamily D member 6 (CYP2D6) small molecule antagonists: luciferase biochemical (cell-free) qHTS assay (AID 1645840); note: nearly all actives have a fitted effect of over 55% in size; note: potency is the fitted concentration of half-maximal effect
Chain of Cytochrome P450 2D6 (Homo sapiens) (P10635 whole entry, looked up): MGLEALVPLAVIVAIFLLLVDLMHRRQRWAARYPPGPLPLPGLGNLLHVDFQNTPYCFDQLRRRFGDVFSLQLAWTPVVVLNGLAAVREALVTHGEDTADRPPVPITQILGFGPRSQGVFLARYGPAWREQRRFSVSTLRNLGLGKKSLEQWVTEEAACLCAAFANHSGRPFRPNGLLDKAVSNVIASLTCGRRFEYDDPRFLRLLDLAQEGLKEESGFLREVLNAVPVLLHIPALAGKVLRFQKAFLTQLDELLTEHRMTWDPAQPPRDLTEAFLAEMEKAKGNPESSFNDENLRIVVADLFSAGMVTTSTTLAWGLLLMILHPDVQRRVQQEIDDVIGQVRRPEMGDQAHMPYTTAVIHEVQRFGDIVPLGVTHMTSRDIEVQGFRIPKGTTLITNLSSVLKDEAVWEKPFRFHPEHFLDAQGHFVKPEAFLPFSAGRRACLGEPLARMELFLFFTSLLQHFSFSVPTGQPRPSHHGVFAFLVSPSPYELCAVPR
Summary of the method: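 P450-Glo CYP2D6 system: proluciferin substrate converted by enzyme to luciferin, read by luminescence proportional to activity. Enzyme-substrate mix with compound 10 min at room temperature, then NADPH regeneration 1 h before detection reagent.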

[2] = target: Cytochrome P450 2C9 (Homo sapiens) (UniProt P11712); test: Cytochrome P450 family 2 subfamily C member 9 (CYP2C9) small molecule antagonists: luciferase biochemical (cell-free) qHTS assay (AID 1645842); note: nearly all actives have a fitted effect of over 55% in size; note: potency is the fitted concentration of half-maximal effect
Chain of Cytochrome P450 2C9 (Homo sapiens) (P11712 whole entry, looked up): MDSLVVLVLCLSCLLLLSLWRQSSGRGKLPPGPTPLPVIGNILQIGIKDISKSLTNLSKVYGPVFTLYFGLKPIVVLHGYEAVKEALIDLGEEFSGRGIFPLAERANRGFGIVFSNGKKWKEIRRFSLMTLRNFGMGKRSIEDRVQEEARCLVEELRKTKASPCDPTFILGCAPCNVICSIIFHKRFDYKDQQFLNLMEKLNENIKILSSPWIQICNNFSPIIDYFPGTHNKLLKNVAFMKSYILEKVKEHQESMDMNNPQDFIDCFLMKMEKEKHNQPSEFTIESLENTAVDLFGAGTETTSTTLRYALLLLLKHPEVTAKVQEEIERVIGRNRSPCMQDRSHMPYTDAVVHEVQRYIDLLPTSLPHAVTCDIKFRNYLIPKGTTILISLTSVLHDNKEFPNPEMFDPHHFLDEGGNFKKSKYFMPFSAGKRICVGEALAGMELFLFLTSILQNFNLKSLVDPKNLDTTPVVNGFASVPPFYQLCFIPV
Summary of the method: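 P450-Glo CYP2C9 system: proluciferin substrate with enzyme in mix containing 0.4% BSA, 10 min at room temperature, then NADPH regeneration solution added and incubated 1 h at 37C. Detection reagent stopped reaction; luminescence read after 20 min as RLU.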

[3] = target: Glutathione peroxidase 1 (Homo sapiens) (UniProt P07203); test: Primary qHTS Assay for Inhibitors of Recombinant Selenoprotein Glutathione Peroxidase 1 (GPX1) (AID 1845191; active = well fitted curve in the direction sought with a large enough effect; an effect the other way counts as inactive or inconclusive; note: nearly all actives have a fitted effect of over 65% in size)
Chain of Glutathione peroxidase 1 (Homo sapiens) (P07203 whole entry, looked up): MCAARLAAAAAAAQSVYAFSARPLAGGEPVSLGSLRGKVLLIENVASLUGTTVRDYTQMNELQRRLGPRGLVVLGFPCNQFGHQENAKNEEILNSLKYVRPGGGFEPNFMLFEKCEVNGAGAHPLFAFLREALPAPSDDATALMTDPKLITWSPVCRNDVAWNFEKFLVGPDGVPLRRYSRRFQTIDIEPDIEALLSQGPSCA
Summary of the method: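 GR-coupled readout: NADPH consumption tracked by fluorescence, ex 340/em 450 nm, at t=0 and after 15 min at RT. Final mix 10 nM GPX1, 1 mM GSH, 0.5 mM CHP, 0.5 mM NADPH, 100 nM GR, 0.01% BSA, following 30 min enzyme–compound preincubation.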

[4] = target: Rap guanine nucleotide exchange factor 3 (Homo sapiens) (UniProt O95398); test: Confirmatory qHTS for antagonist of cAMP-regulated guanine nucleotide exchange factor 3 (EPAC1) (AID 1645880; active = well fitted curve in the direction sought with a large enough effect; an effect the other way counts as inactive or inconclusive; note: nearly all actives have a fitted effect of over 55% in size)
Chain of Rap guanine nucleotide exchange factor 3 (Homo sapiens) (O95398 whole entry, looked up): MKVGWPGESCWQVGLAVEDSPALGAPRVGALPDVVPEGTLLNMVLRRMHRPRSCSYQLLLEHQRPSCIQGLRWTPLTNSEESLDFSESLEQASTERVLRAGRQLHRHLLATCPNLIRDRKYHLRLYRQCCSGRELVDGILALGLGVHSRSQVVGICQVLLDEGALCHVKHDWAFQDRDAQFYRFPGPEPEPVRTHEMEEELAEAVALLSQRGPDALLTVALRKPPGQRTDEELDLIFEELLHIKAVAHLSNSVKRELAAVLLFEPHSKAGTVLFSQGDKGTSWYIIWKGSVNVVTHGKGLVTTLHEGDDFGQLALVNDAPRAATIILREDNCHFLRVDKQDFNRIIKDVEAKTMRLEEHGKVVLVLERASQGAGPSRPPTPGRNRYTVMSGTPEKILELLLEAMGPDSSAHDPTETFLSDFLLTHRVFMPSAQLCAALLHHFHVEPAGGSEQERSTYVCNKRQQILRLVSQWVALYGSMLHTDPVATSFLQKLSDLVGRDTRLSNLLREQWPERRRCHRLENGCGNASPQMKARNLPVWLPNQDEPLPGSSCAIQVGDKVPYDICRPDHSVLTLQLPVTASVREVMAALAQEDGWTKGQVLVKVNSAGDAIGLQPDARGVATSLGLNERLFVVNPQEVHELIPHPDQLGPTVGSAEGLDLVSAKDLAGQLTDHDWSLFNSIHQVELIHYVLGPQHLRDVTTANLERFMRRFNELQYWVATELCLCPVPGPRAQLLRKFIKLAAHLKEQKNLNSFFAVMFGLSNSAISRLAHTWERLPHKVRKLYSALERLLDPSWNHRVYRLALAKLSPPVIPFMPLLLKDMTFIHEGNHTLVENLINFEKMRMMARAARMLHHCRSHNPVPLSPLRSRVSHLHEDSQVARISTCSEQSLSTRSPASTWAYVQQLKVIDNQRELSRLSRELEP
Summary of the method: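 Released BODIPY-GDP fluoresces less than Rap1-bound BODIPY-GDP; the signal is followed at 480/540 nm at 5-min intervals over 30 min, after 5 min at room temperature. Reactions contain 100 nM EPAC1, 250 nM RAP1B-BODIPY-GDP and 50 uM GDP; results are normalized to ATA and DMSO.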

[5] = target: Rap guanine nucleotide exchange factor 3 (Homo sapiens) (UniProt O95398); test: Confirmatory qHTS for agonist of cAMP-regulated guanine nucleotide exchange factor 3 (EPAC1) (AID 1645881; active = well fitted curve in the direction sought with a large enough effect; an effect the other way counts as inactive or inconclusive; note: nearly all actives have a fitted effect of over 75% in size; note: potency is the fitted concentration of half-maximal effect)
[6] = target: Rap guanine nucleotide exchange factor 4 (Homo sapiens) (UniProt Q8WZA2); test: Confirmatory qHTS for agonist of cAMP-regulated guanine nucleotide exchange factor 4 (EPAC2) (AID 1645884; active = well fitted curve in the direction sought with a large enough effect; an effect the other way counts as inactive or inconclusive;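 note: nucleotide exchange releases bodipy-GDP from Rap1 and this lowers its fluorescence; nearly all actives have a fitted effect of over 65% in size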)
Chain of Rap guanine nucleotide exchange factor 4 (Homo sapiens) (Q8WZA2 whole entry, looked up): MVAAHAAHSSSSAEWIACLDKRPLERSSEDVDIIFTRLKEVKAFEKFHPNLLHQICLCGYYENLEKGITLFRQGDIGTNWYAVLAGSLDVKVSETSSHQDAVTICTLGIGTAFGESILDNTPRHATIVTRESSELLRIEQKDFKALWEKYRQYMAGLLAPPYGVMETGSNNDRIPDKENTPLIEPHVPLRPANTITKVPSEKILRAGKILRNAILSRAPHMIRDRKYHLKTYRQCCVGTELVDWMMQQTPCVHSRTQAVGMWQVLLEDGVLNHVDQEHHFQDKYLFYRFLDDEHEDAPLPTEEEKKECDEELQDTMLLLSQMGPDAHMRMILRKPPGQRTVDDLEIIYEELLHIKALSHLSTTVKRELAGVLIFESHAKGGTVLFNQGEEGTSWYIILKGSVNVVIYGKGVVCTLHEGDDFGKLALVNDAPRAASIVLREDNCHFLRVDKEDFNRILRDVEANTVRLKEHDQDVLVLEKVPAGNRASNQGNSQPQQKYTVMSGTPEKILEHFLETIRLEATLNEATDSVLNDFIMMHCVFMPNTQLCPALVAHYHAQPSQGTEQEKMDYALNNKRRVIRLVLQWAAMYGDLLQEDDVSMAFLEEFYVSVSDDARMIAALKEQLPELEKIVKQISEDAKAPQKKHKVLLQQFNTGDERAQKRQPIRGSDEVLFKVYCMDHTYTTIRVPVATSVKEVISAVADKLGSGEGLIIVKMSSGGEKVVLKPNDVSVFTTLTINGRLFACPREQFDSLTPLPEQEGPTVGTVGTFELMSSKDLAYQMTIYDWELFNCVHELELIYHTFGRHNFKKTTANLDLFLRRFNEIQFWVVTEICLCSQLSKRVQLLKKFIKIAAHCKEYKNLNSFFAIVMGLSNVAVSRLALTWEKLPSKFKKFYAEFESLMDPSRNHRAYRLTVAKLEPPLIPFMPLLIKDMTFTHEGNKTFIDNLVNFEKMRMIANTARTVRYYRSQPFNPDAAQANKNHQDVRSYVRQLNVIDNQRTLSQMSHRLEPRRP

[7] = target: Rap guanine nucleotide exchange factor 4 (Homo sapiens) (UniProt Q8WZA2); test: Confirmatory qHTS for antagonist of cAMP-regulated guanine nucleotide exchange factor 4 (EPAC2) (AID 1645885; active = well fitted curve in the direction sought with a large enough effect; an effect the other way counts as inactive or inconclusive; note: nearly all actives have a fitted effect of over 25% in size; note: potency is the fitted concentration of half-maximal effect)
[8] = target: Rap guanine nucleotide exchange factor 3 (Homo sapiens) (UniProt O95398); test: Counterscreen qHTS for antagonist of cAMP-regulated guanine nucleotide exchange factor 3 (EPAC1) (AID 1645888; active = well fitted curve in the direction sought with a large enough effect; an effect the other way counts as inactive or inconclusive)
Summary of the method: (§1)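 Rap1B–BODIPY-GDP (250 nM) with 50 uM GDP; compounds pin-transferred to 9.74 nM–152 uM final (activator) or from 7.32 nM upwards (inhibitor). Fluorescence Ex/Em 480/540 nm read at 5 and 30 min, then after adding cAMP or buffer, at room temperature.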

[9] = target: Rap guanine nucleotide exchange factor 3 (Homo sapiens) (UniProt O95398); test: Counterscreen qHTS for agonist of cAMP-regulated guanine nucleotide exchange factor 3 (EPAC1) (AID 1645889; active = well fitted curve in the direction sought with a large enough effect; an effect the other way counts as inactive or inconclusive; note: potency is the fitted concentration of half-maximal effect; nearly all actives have a fitted effect of over 40% in size)
Summary of the method: as §1

Cc1ccc([S+](=O)([O-])NC2CCC(C)(C)CC2)cc1
Potency [1]: inactive
Potency [2]: 2.13 µM (active)

COc1ccccc1Cn1cc(C(=O)c2ccc(Cl)cc2)c(=O)c2cc3c(cc21)OCCO3
Potency [1]: 2.68 µM (active)
Potency [2]: 2.68 µM (active)

CC1=C(C(=O)Nc2cccc(C(N)=O)c2)C(c2ccccc2Cl)N=C(Nc2nc3ccccc3o2)N1 (stereo unspecified)
Potency [1]: 8.49 µM (active)
Potency [2]: 0.19 µM (active)

Cc1ccc(-n2c(SCc3cccc(F)c3)nc3[nH]ncc3c2=O)cc1C
Potency [1]: 8.49 µM (active)
Potency [2]: 1.51 µM (active)

CCc1cccc(CC)c1-n1c(CC(C)C)c(C(=O)N2CCNCC2)cc(-c2nc(-c3ccc(Cl)cc3)cs2)c1=O
Potency [1]: 9.52 µM (active)
Potency [2]: 10.7 µM (active)

CC(C)(C)c1ccc(S(=O)(=O)c2cnc(SCC(=O)Nc3ccc(F)c(Cl)c3)[nH]c2=O)cc1
Potency [1]: 16.9 µM (active)
Potency [2]: 0.536 µM (active)

Cc1ccc(C2=Nc3ccccc3N(CC(=O)Nc3ccccc3F)C(=O)C2)cc1C
Potency [1]: 2.39 µM (active)
Potency [2]: inactive

Cc1ccccc1-n1c(SCc2ccc(Cl)cc2)nc2[nH]ncc2c1=O
Potency [1]: 21.3 µM (active)
Potency [2]: 2.39 µM (active)

Cc1ccc(NC(=O)Cn2c(=O)n(CCC(=O)N3CCc4ccccc4C3)c(=O)c3ccccc32)c(C)c1
Potency [1]: inactive
Potency [2]: 0.338 µM (active)

CCc1ccc(OCCn2c(C3CC(=O)N(Cc4ccc(F)cc4)C3)nc3ccccc32)cc1 (stereo unspecified)
Potency [1]: 3.01 µM (active)
Potency [2]: inactive

CC1(C#N)CCN(c2c(C(=O)N3CCN(C(=O)N4CCCC4)CC3)cnc3c(F)cc(F)cc23)CC1
Potency [1]: inactive
Potency [2]: 12 µM (active)

COc1ccc(CC(=O)NCC(c2cccs2)S(=O)(=O)c2ccc(Cl)cc2)cc1 (stereo unspecified)
Potency [1]: 6.01 µM (active)
Potency [2]: 2.39 µM (active)

CC(CCC(=O)O)C1CC[C@H]2C3[C@H](O)C[C@@H]4C[C@H](O)CCC4(C)[C@H]3C[C@H](O)C12C (stereo partly specified)
Potency [1]: inactive
Potency [2]: inactive

COc1ccc(CCNc2nc(SCc3ccccc3Cl)nc3ccccc23)cc1OC
Potency [1]: 0.756 µM (active)
Potency [2]: 0.19 µM (active)

NC(=O)c1ccc(Cc2c(-c3cccc(-c4ccccc4)c3)[nH]n(-c3nc(C(=O)O)cs3)c2=O)cc1
Potency [1]: 23.9 µM (active)
Potency [2]: 26.8 µM (active)

COc1ccc(NC(=O)C2=C(C)Nc3nc(SCc4ccccc4C)nn3C2c2cc(OC)c(O)c(OC)c2)cc1 (stereo unspecified)
Potency [1]: inactive
Potency [2]: inactive

COc1ccc(NC(=O)C2CCCN(c3nnc(C)c4c(C)n(-c5ccccc5)nc34)C2)cc1Cl (stereo unspecified)
Potency [1]: 16.9 µM (active)
Potency [2]: 5.35 µM (active)

COc1cc(C(c2c(C)[nH][nH]c2=O)c2c(C)[nH][nH]c2=O)ccc1OC(=O)c1ccccc1F
Potency [1]: inactive
Potency [2]: 10.7 µM (active)

CCOC(=O)C1=C(O)c2ccccc2S(=O)(=O)N1C
Potency [1]: inactive
Potency [2]: inactive

N#Cc1ccccc1Cn1nnc2c(=O)[nH]c(C3CCCN(S(=O)(=O)c4ccc(F)cc4)C3)nc21 (stereo unspecified)
Potency [1]: 0.849 µM (active)
Potency [2]: 1.69 µM (active)

COc1ccc(CNC(=O)C(=O)Nc2c3c(nn2-c2ccccc2)CSC3)cc1
Potency [1]: inactive
Potency [2]: 3.38 µM (active)

COCCCNC(=O)C(=O)Nc1c2c(nn1-c1cccc(Cl)c1)CSC2
Potency [1]: inactive
Potency [2]: 8.49 µM (active)

COc1ccc(C(=O)Oc2ccc(C(c3c(C)[nH][nH]c3=O)c3c(C)[nH][nH]c3=O)cc2OC)cc1
Potency [1]: inactive
Potency [2]: 3.38 µM (active)

CCCNC(=O)C1CCC(Cn2c(=O)c3sccc3n(CC(=O)NCc3ccccc3)c2=O)CC1 (stereo unspecified)
Potency [1]: inactive
Potency [2]: 6.01 µM (active)

O=C(CSc1nccn1Cc1ccc(F)cc1)Nc1nc2ccccc2s1
Potency [1]: 10.7 µM (active)
Potency [2]: 7.56 µM (active)

COCCn1c(SCC(=O)Nc2ccc(F)c(Cl)c2)nc2c(oc3ccccc32)c1=O
Potency [1]: 2.39 µM (active)
Potency [2]: 0.952 µM (active)

COc1ccc(-c2nc(SCC(=O)Nc3ccc4c(c3)OCO4)c(-c3ccc(OC)cc3)[nH]2)cc1
Potency [1]: 5.35 µM (active)
Potency [2]: 0.849 µM (active)

NC(=O)C(c1ccccc1)(c1ccccc1)[C@H]1CCN(CCc2ccc3c(c2)CCO3)C1
Potency [1]: 0.0425 µM (active)
Potency [2]: 8.49 µM (active)

Cc1cc(-n2c(SCc3ccccc3F)nc3[nH]ncc3c2=O)ccc1Cl
Potency [1]: 19 µM (active)
Potency [2]: 23.9 µM (active)

COc1ccc(-n2ccn(CC(=O)Nc3ccc(C)c(C)c3)c(=O)c2=O)cc1OC
Potency [1]: inactive
Potency [2]: inactive

O=C(NC1CCCCC1)c1ccc(CSc2nc3cccnc3n2Cc2ccccc2F)cc1
Potency [1]: 9.52 µM (active)
Potency [2]: 0.338 µM (active)

CC(C)OCc1cc(CN2CCN(c3cccc(C(F)(F)F)c3)CC2)c(O)c2ncccc12
Potency [1]: inactive
Potency [2]: 12 µM (active)

O=C(Cn1c(=O)n(-c2ccc(Cl)cc2)c(=O)c2oc3ccccc3c21)Nc1ccccc1
Potency [1]: 0.849 µM (active)
Potency [2]: 4.77 µM (active)

COc1ccccc1CNC(=O)C1CCCN(c2nc3ccccc3n3cccc23)C1 (stereo unspecified)
Potency [1]: 2.68 µM (active)
Potency [2]: 0.0674 µM (active)

COc1cccc(CNCc2cccn2-c2nnc(N3CCN(c4ccccc4)CC3)s2)c1
Potency [1]: 3.38 µM (active)
Potency [2]: 9.52 µM (active)

CC(C)c1ccc(-n2ncc3c(=O)n(CC(=O)Nc4cc(F)ccc4Cl)cnc32)cc1
Potency [1]: inactive
Potency [2]: 3.79 µM (active)

Cc1cc(Cl)ccc1NC(=O)CCCn1nc(C)c2c(C)n(-c3ccccc3)nc2c1=O
Potency [1]: inactive
Potency [2]: 13.5 µM (active)

COc1cc(C(c2c(C)[nH][nH]c2=O)c2c(C)[nH][nH]c2=O)ccc1OC(=O)c1cccc(C)c1
Potency [1]: inactive
Potency [2]: 12 µM (active)

CCOc1ccc(-c2cc(NC(=O)Nc3ccccc3Cl)c(C(=O)OC)s2)cc1
Potency [1]: inactive
Potency [2]: 5.35 µM (active)

Cc1ccc(-n2c(SCc3ccccc3C)nc3[nH]ncc3c2=O)cc1C
Potency [1]: 12 µM (active)
Potency [2]: 21.3 µM (active)

Cc1ccc(Cn2c(SCC(=O)NCc3ccccc3)nc3ccsc3c2=O)cc1
Potency [1]: 6.01 µM (active)
Potency [2]: 6.74 µM (active)

Cc1ccc(S(=O)(=O)N2CCc3cc(C(=O)Nc4ccc(C(F)(F)F)cc4)ccc32)cc1
Potency [1]: inactive
Potency [2]: 1.51 µM (active)

Cc1ccc(CNC(=O)C2CCN(S(=O)(=O)c3c(C)noc3/C=C/c3ccccc3F)CC2)o1
Potency [1]: inactive
Potency [2]: inactive

COCCOc1nc(N)c2[nH]c(=O)n(Cc3ccc(C(=O)O)cc3)c2n1
Potency [1]: inactive
Potency [2]: inactive

CCc1ccc(-n2c(SCc3ccccc3Cl)nc3[nH]ncc3c2=O)cc1
Potency [1]: 15.1 µM (active)
Potency [2]: 23.9 µM (active)

O=C(CSc1nnc(-c2cccc(F)c2)c(-c2cccc(F)c2)n1)NC1CCCCC1
Potency [1]: inactive
Potency [2]: 1.51 µM (active)

COc1ccc(-c2n[nH]c3c2cnc2cc(OC)c(OC)cc23)cc1
Potency [1]: inactive
Potency [2]: inactive

CN1C(=O)NC(Cc2c[nH]c3c(Cl)cccc23)C1=O (stereo unspecified)
Potency [1]: inactive
Potency [2]: 13.5 µM (active)

CC1(C#N)CCN(c2c(C(=O)N3CCN(C(=O)C4CC4)CC3)cnc3ccc(Cl)cc23)CC1
Potency [1]: inactive
Potency [2]: 16.9 µM (active)

Cc1c(Cl)cccc1NC(=O)Cn1cc(C(=O)C2CCCCC2)c2ccccc21
Potency [1]: 5.35 µM (active)
Potency [2]: 2.13 µM (active)

CCOc1ccccc1NC(=O)CSc1nc2ccccc2c2nc(CCn3cncc3C)nn12
Potency [1]: 10.7 µM (active)
Potency [2]: 0.952 µM (active)

COc1cccc(-c2oc3ccc(C)cc3c(=O)c2O)c1
Potency [1]: 7.56 µM (active)
Potency [2]: 7.56 µM (active)

CC(C)[C@H](N)C(=O)O
Potency [1]: inactive
Potency [2]: inactive
Potency [3]: inactive

Oc1cccc(C(Nc2ccccn2)c2ccc3cccnc3c2O)c1Cl (stereo unspecified)
Potency [1]: 13.5 µM (active)
Potency [2]: 10.7 µM (active)
Potency [4]: inactive
Potency [5]: inactive
Potency [6]: inactive
Potency [7]: inactive
Potency [8]: inactive

CCOC(=O)c1c(NC(=O)c2ccc(S(=O)(=O)N(C)C3CCCCC3)cc2)sc2c1CCN(C(C)C)C2
Potency [1]: 9.52 µM (active)
Potency [2]: 5.35 µM (active)
Potency [4]: inactive
Potency [5]: 89.1 µM (active)
Potency [6]: inactive
Potency [7]: 4.26 µM (active)
Potency [9]: 20 µM (active)

CC1(C)C(/C=C/C=C/C=C/C=C2/N(CCCCS(=O)(=O)O)c3ccc4ccccc4c3C2(C)C)=[N+](CCCCS(=O)(=O)[O-])c2ccc3ccccc3c21
Potency [1]: 26.8 µM (active)
Potency [2]: 13.5 µM (active)
Potency [3]: inactive

CCOC(=O)c1cnc2ccc(OC)cc2c1NCCc1ccc(OC)c(OC)c1
Potency [1]: 2.39 µM (active)
Potency [2]: 0.849 µM (active)
